# Values joined by “and” are separate entries in the source; they are usually repeats but may differ in a detail not shown here. Identical values can stand only once. Active and inactive are the calls of the source. The calls were made as follows: active = hit-call score of the fitted dose curve at least 0.9, where 1 is the maximum; inactive = score below 0.9.
# How the values were obtained:
# [1] = read-out: TIMP metallopeptidase inhibitor 2 (TIMP2), TIMP2 (gene 7077); assay: BSK_KF3CT_TIMP2: BioMAP Diversity Plus: KF3CT Assay for TIMP metallopeptidase inhibitor 2 (TIMP2) Biomarker Activity (AID 2283071); details: primary human keratinocytes with fibroblasts; actives raise or lower the signal
# Method in brief: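 Human primary keratinocyte/foreskin fibroblast co-culture dosed with chemical and sampled at 24 h. TIMP-2 levels quantified by ELISA; bidirectional fitting against DMSO negative control as baseline.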
# [2] = read-out: Transforming growth factor beta 1 (TGFb1), TGFB1 (gene 7040); assay: BSK_KF3CT_TGFb1: BioMAP Diversity Plus: KF3CT Assay for Transforming growth factor beta 1 (TGFb1) Biomarker Activity (AID 2283072); details: primary human keratinocytes with fibroblasts; actives raise or lower the signal
# Method in brief: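 Human keratinocyte plus foreskin fibroblast primary co-culture, dosed with chemical for 24 h. TGF-b1 quantified by ELISA. Activity fitted bidirectionally against DMSO negative control as baseline.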
# [3] = read-out: C-C motif chemokine 2 (Homo sapiens) (UniProt P13500); assay: BSK_KF3CT_MCP1: BioMAP Diversity Plus: KF3CT Assay for Monocyte Chemoattractant Protein 1 (MCP1/CCL2) Biomarker Activity (AID 2283073); details: primary human keratinocytes with fibroblasts; actives raise or lower the signal
# Method in brief: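 ELISA readout of MCP-1 after 24 h chemical dosing of a human skin primary co-culture of keratinocytes and foreskin fibroblasts. Activity was fitted in both directions against DMSO.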
# [4] = read-out: Matrix Metallopeptidase 9 (MMP9), MMP9 (gene 4318); assay: BSK_KF3CT_MMP9: BioMAP Diversity Plus: KF3CT Assay for Matrix Metallopeptidase 9 (MMP9) Biomarker Activity (AID 2283074); details: primary human keratinocytes with fibroblasts; actives raise or lower the signal;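 as to AC50: MMP9 protein level quantified by ELISA in the co-culture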
# Method in brief: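 Human keratinocyte and foreskin fibroblast co-culture exposed to chemicals for 24 h; MMP9 biomarker measured by ELISA, bidirectional fitting relative to DMSO; cytotoxicity tracked by SRB total protein staining in parallel cultures.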
# [5] = read-out: urokinase plasminogen activator (uPA), PLAU (gene 5328); assay: BSK_KF3CT_uPA: BioMAP Diversity Plus: KF3CT Assay for urokinase plasminogen activator (uPA) Biomarker Activity (AID 2283075); details: primary human keratinocytes with fibroblasts; actives raise or lower the signal
# Method in brief: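 Primary human keratinocyte/foreskin fibroblast co-culture exposed to chemical; uPA measured by ELISA at 24 h. Bidirectional fit versus DMSO, with parallel SRB total-protein staining for cytotoxicity.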
# [6] = read-out: CD40, CD40 (gene 958); assay: BSK_LPS_CD40: BioMAP Diversity Plus: LPS Assay for CD40 Biomarker Activity (AID 2283076); details: primary human HUVEC with PBMC; actives raise or lower the signal
# Method in brief: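 Cells were dosed, incubated 24 h, then assayed for CD40 by ELISA. Gain or loss of signal was analysed relative to DMSO controls. The culture paired human umbilical vein endothelium with peripheral blood mononuclear cells.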
# [7] = read-out: Interleukin-8 (IL8), CXCL8 (gene 3576); assay: BSK_LPS_IL8: BioMAP Diversity Plus: LPS Assay for Interleukin-8 (IL8) Biomarker Activity (AID 2283078); details: primary human HUVEC with PBMC; actives raise or lower the signal
# Method in brief: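 Readout is IL-8 by ELISA, taken 24 h after compounds were added to LPS-stimulated endothelial/PBMC co-cultures. Both increases and decreases relative to DMSO control were scored through bidirectional fitting.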
# [8] = read-out: Interleukin-1 alpha (IL1a), IL1A (gene 3552); assay: BSK_LPS_IL1a: BioMAP Diversity Plus: LPS Assay for Interleukin-1 alpha (IL1a) Biomarker Activity (AID 2283080); details: primary human HUVEC with PBMC; actives raise or lower the signal
# Method in brief: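 ELISA read-out of IL-1 alpha from a human primary vascular co-culture (endothelium plus PBMC) under LPS, sampled 24 hours post-dosing. Activity was fitted in both directions relative to DMSO controls.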
# [9] = read-out: E-selectin (Homo sapiens) (UniProt P16581); assay: BSK_LPS_Eselectin: BioMAP Diversity Plus: LPS Assay for Eselectin Biomarker Activity (AID 2283077); details: primary human HUVEC with PBMC; actives raise or lower the signal
# Method in brief: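 Primary human vascular co-culture (endothelium plus PBMC) was dosed with chemical, then E-selectin quantified by ELISA at 24 h. Endpoint values derive from bidirectional curve fitting relative to DMSO.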
# [10] = BSK_LPS_SRB: Viability Assessment in the BioMAP Diversity Plus: LPS Assay (AID 2283079); details: primary human HUVEC with PBMC;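 also: total protein by sulforhodamine B absorbance as a cytotoxicity measure; measured one day after compound addition; fitted in both directions against DMSO so loss or gain of signal counts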
# Method in brief: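 Readout is SRB absorbance at 560 nm (0.1% stain, TCA-fixed parallel cultures) as a total-protein cytotoxicity measure. Cells: primary human umbilical vein endothelium plus peripheral blood mononuclear cells, 24 h after chemical exposure; DMSO served as baseline.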
# E-selectin (Homo sapiens), sequence (P16581 whole entry, looked up): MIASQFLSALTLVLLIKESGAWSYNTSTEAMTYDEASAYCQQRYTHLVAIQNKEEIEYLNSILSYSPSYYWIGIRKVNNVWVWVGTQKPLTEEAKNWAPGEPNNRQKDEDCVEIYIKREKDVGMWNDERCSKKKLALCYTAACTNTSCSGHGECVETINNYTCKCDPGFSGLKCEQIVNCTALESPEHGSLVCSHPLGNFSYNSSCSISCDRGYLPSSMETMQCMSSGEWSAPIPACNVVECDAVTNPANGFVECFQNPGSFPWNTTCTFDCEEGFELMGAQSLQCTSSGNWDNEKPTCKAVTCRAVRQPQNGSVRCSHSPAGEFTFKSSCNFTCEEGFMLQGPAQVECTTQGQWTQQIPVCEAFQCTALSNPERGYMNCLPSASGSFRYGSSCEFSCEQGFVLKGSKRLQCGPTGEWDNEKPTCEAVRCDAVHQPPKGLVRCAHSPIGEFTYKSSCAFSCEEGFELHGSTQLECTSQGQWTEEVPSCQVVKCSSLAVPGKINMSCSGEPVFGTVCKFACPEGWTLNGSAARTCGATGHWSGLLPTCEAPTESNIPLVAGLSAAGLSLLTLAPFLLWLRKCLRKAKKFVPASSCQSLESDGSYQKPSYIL
smiles,measurement,setting,value
CC(=O)OC(C)(C)C1CC=C(C)CC1 (stereo not drawn),AC50,[1],33.8 µM (active)
same,outcome,[2],inactive
same,outcome,[3],inactive
same,outcome,[4],inactive
same,AC50,[5],32.4 µM (active)
same,outcome,[6],inactive
same,outcome,[7],inactive
same,outcome,[8],inactive
CC(C)(C)c1cccc(O)c1,outcome,[1],inactive
same,outcome,[2],inactive
same,outcome,[3],inactive
same,outcome,[4],inactive
same,outcome,[5],inactive
same,outcome,[6],inactive
same,outcome,[9],inactive
same,outcome,[7],inactive
same,outcome,[8],inactive
CCOC(=O)CCCCCCCCC(=O)OCC,outcome,[1],inactive
same,outcome,[2],inactive
same,outcome,[3],inactive
same,outcome,[4],inactive
same,outcome,[5],inactive
same,outcome,[6],inactive
same,outcome,[7],inactive
same,outcome,[8],inactive
CCOC(=O)C=Cc1ccccc1,outcome,[1],inactive
same,outcome,[2],inactive
same,outcome,[3],inactive
same,outcome,[4],inactive
same,outcome,[5],inactive
same,outcome,[6],inactive
same,outcome,[7],inactive
same,outcome,[8],inactive
OCCN1CCOCC1,outcome,[1],inactive
same,outcome,[2],inactive
same,outcome,[3],inactive
same,outcome,[4],inactive
same,outcome,[5],inactive
same,outcome,[6],inactive
same,outcome,[7],inactive
same,outcome,[8],inactive
CC(C)Cc1ccc(C(C)C(=O)O)cc1 (stereo not drawn),outcome,[1],inactive
same,outcome,[2],inactive
same,outcome,[3],inactive
same,outcome,[4],inactive
same,outcome,[5],inactive
same,outcome,[6],inactive
same,outcome,[7],inactive
same,outcome,[8],inactive
C#C[C@]1(O)CC[C@H]2[C@@H]3CCc4cc(O)ccc4[C@H]3CC[C@@]21C,outcome,[1],inactive
same,outcome,[2],inactive
same,outcome,[3],inactive
same,outcome,[4],inactive
same,outcome,[5],inactive
same,outcome,[6],inactive
same,AC50,[7],31.2 µM (active)
same,AC50,[8],20 µM (active)
COc1ccccc1NC(=O)CC(C)=O,outcome,[1],inactive
same,outcome,[2],inactive
same,outcome,[3],inactive
same,outcome,[4],inactive
same,outcome,[5],inactive
same,outcome,[6],inactive
same,outcome,[7],inactive
same,outcome,[10],inactive
same,outcome,[8],inactive
O=C(c1ccc(OCCN2CCCCC2)cc1)c1c(-c2ccc(O)cc2)sc2cc(O)ccc12,AC50,[1],29.3 µM (active)
same,AC50,[2],19.8 µM (active)
same,AC50,[3],29.1 µM (active)
same,AC50,[4],17.9 µM (active)
same,AC50,[5],34.9 µM (active)
same,AC50,[6],16.6 µM (active)
same,AC50,[7],33.8 µM (active)
same,AC50,[8],21 µM (active)
C=C(C)C(N)=O,outcome,[1],inactive
same,outcome,[2],inactive
same,outcome,[3],inactive
same,outcome,[4],inactive
same,outcome,[5],inactive
same,outcome,[6],inactive
same,outcome,[7],inactive
same,outcome,[10],inactive
same,outcome,[8],inactive
CC=CC(=O)C1=C(C)C=CCC1(C)C,outcome,[1],inactive
same,outcome,[2],inactive
same,outcome,[3],inactive
same,outcome,[4],inactive
same,outcome,[5],inactive
same,outcome,[6],inactive
same,outcome,[7],inactive
same,outcome,[8],inactive
COC(=O)c1ccc(C(=O)OC)cc1,outcome,[1],inactive
same,outcome,[2],inactive
same,outcome,[3],inactive
same,outcome,[4],inactive
same,outcome,[5],inactive
same,outcome,[6],inactive
same,outcome,[7],inactive
same,outcome,[8],inactive
O=C1OC2(c3ccc(O)cc3Oc3cc(O)ccc32)c2ccccc21,outcome,[1],inactive
same,outcome,[2],inactive
same,outcome,[3],inactive
same,outcome,[4],inactive
same,outcome,[5],inactive
same,outcome,[6],inactive
same,outcome,[7],inactive
same,outcome,[8],inactive
CC/C(=C(\c1ccccc1)c1ccc(OCCN(C)C)cc1)c1ccccc1,AC50,[1],7.86 µM (active) and 9.54 µM (active)
same,AC50,[2],8.7 µM (active) and 6.05 µM (active)
same,AC50,[3],5.98 µM (active) and 7.88 µM (active)
same,AC50,[4],7.84 µM (active) and 8.19 µM (active)
same,AC50,[5],9.92 µM (active) and 9.67 µM (active)
same,AC50,[6],7.05 µM (active) and 5.81 µM (active)
same,AC50,[9],28.3 µM (active) and 14.3 µM (active)
same,AC50,[7],26.5 µM (active) and 10.8 µM (active)
same,AC50,[8],6.74 µM (active) and 9.95 µM (active)
Nc1ccc(N)c([N+](=O)[O-])c1,outcome,[1],inactive
same,outcome,[2],inactive
same,outcome,[3],inactive
same,outcome,[4],inactive
same,outcome,[5],inactive
same,outcome,[6],inactive
same,outcome,[7],inactive
same,outcome,[8],inactive
CC(=O)OCC=C(C)CCC=C(C)CCC=C(C)C,outcome,[1],inactive
same,outcome,[2],inactive
same,outcome,[3],inactive
same,outcome,[4],inactive
same,outcome,[5],inactive
same,outcome,[6],inactive
same,outcome,[7],inactive
same,outcome,[8],inactive
C[C@]12CC[C@@H]3c4ccc(O)cc4CC[C@H]3[C@@H]1CC[C@@H]2O,outcome,[1],inactive
same,outcome,[2],inactive
same,outcome,[3],inactive
same,outcome,[4],inactive
same,outcome,[5],inactive
same,outcome,[6],inactive
same,outcome,[7],inactive
same,AC50,[10],12 µM (active)
same,outcome,[8],inactive
CCCCCCCCCCCCS,AC50,[1],20 µM (active)
same,AC50,[2],29.3 µM (active)
same,outcome,[3],inactive
same,AC50,[4],14.2 µM (active)
same,AC50,[5],20 µM (active)
same,AC50,[6],20 µM (active)
same,outcome,[7],inactive
same,outcome,[8],inactive
CCC(=O)OCC=Cc1ccccc1,outcome,[1],inactive
same,outcome,[2],inactive
same,outcome,[3],inactive
same,outcome,[4],inactive
same,outcome,[5],inactive
same,outcome,[6],inactive
same,outcome,[7],inactive
same,outcome,[8],inactive
CC1=CC(C)C(C=O)C(C)C1 (stereo not drawn) (tested in a mixture with another compound),outcome,[1],inactive
same,outcome,[2],inactive
same,outcome,[3],inactive
same,outcome,[4],inactive
same,outcome,[5],inactive
same,outcome,[6],inactive
same,outcome,[7],inactive
same,outcome,[8],inactive
C=C1CC/C=C(\C)CC[C@@H]2[C@@H]1CC2(C)C,AC50,[1],10.8 µM (active)
same,AC50,[2],20 µM (active)
same,AC50,[3],4.87 µM (active)
same,AC50,[4],20 µM (active)
same,AC50,[5],34.5 µM (active)
same,AC50,[6],30.5 µM (active)
same,outcome,[7],inactive
same,AC50,[8],31.8 µM (active)
